# Screening data as filed in PubChem.
# Most compounds without a hit are left out; they make up all but 2.7% or so of the library.
# F508del corr – CFTR F508del correction in bronchial cells. CFBE cells, YFP halide quenching; stimulated with forskolin plus potentiator P3; % fluorescence drop versus neutral controls. activity (quench increase), % at 7.58 µM. 0.36% of 350,000 active. AID 720511;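 active means mean added fluorescence quench of at least 8% versus neutral control, with both replicates also reaching 8%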;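 further: cells transiently co-express mutant CFTR-F508del with the halide-sensitive YFP; corrector assay measuring rescue of mutant channel to the surface after 24 h compound exposure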
# MPTP inh – blocks calcium-induced mitochondrial swelling. isolated mouse mitochondria, Ca2+ swelling absorbance, 30 min. inhibition, % at 10 µM. 1.4% of 360,000 active. AID 602449;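 active means inhibition of 50% or more, scaled per plate between neutral and stimulator controls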
# SKN-1 block – blocks SKN-1 activity in C. elegans; 0.49% of 360,000 active; inhibition, % at 21.8 µM; AID 624304; C. elegans VP596 Pgst-4::GFP/RFP ratio, acrylamide-induced, 24 h;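 active means interference check ratio from 0.5 to 1.5 plus GFP to RFP signal ratio inhibition reaching or exceeding a fixed threshold, cut at about 30% in these data, passing the limit was not always enough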
# ATG4B inh – ATG4B (human) cysteine protease inhibition; ATG4B cleavage of LC3-PLA2, NBD-HPC fluorescence, 1 h; inhibition, % at 8.33 µM; 0.51% of 340,000 active; AID 504462; in the data active means inhibition above about 40%
# Target sequence (Q9Y4P1 whole entry, looked up): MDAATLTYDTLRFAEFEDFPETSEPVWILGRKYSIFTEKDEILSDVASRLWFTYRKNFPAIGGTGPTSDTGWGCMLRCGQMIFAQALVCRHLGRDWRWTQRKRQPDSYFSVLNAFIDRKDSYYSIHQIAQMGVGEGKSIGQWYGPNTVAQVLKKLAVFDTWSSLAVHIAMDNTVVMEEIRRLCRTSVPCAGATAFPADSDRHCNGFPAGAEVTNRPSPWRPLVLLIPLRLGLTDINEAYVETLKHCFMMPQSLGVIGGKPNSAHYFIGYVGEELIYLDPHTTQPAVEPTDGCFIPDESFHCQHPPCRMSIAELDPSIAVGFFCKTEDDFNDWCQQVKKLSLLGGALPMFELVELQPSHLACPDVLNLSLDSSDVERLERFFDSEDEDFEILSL
# CendR NRP1 mod – NRP-1/CendR interaction modulation; FAM-RPARPAR peptide binding to NRP-1, fluorescence polarization; inhibition, % at 25 µM; 0.85% of 360,000 active;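 active means inhibition or corrected inhibition above about 18%, plus a signal ratio from 0.5 to 1.5, limit read from the data, passing the limit was not always enough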
# Rh123 counter – mitochondrial membrane potential, counter-screen. shares compounds with MPTP inh. isolated mitochondria, Rhodamine 123 fluorescence. inhibition, % at 10 µM. 78% of 5,000 active; in the data active means inhibition above about 22%
# MPTP swell DR – dose response confirmation of mitochondrial permeability transition pore inhibitors | shares compounds with MPTP inh | isolated mitochondria swelling, absorbance | IC50, µM | 58% of 780 active; in the data active means IC50 below about 20 µM
# MPTP counter DR – MPTP inhibitor counter-screen activity, dose response. shares compounds with MPTP inh. isolated mitochondria counterscreen, fluorescence read-out. IC50, µM. 49% of 780 active. AID 651564; in the data active means IC50 below about 80 µM
# Numbers stand for hits; n = inactive; x = no result given; ! = not active in a repeat.
SMILES,F508del corr,MPTP inh,SKN-1 block,ATG4B inh,CendR NRP1 mod,Rh123 counter,others
NC(=S)Nc1ccc(Cl)c(Cl)c1,n,n,n,n,n,x,
CCCN(C(=O)COC(=O)c1[nH]c(C)c(C(=O)OC)c1C)c1c(N)n(Cc2ccccc2)c(=O)[nH]c1=O,n,60.2,n,n,n,n,MPTP swell DR=n;MPTP counter DR=n
CCOC(=O)C1(CC2CCCCO2)CCN(C(=O)Nc2ccc(C(=O)OC)cc2)CC1 (stereo not given),n,56,n,n,n,61,
CO[C@H]1CN(C)C(=O)c2ccc(NS(C)(=O)=O)cc2OC[C@H](C)N(CCC(F)(F)F)C[C@@H]1C,n,x,x,x,x,x,
Cc1noc(C)c1NC(=O)N(C)C[C@H]1Oc2ncc(C#CC3CCCCC3)cc2C(=O)N([C@H](C)CO)C[C@@H]1C,n,x,x,x,x,x,
N=c1n(Cc2ccccc2)c2ccccc2n1CC(O)COc1ccc(Cl)cc1Cl (stereo not given),x,73.6,n,n,n,n,
COc1ccc(OCC(O)Cn2c(=N)n(Cc3ccccc3)c3ccccc32)cc1 (stereo not given),x,n,n,n,n,x,
CCOC(=O)c1c(NC(=O)C2c3ccccc3Oc3ccccc32)sc(C(C)=O)c1C,11,85,n,n,n,n,MPTP swell DR=n;MPTP counter DR=8.6
Cc1nc(NCCc2ccccc2)c2oc3ccccc3c2n1,x,97.3,n,n,n,75.4,
O=C(Cc1ccc([N+](=O)[O-])cc1)Nc1ccc(Cl)cc1,n,68,n,n,n,76,
CCOc1ccc(Br)cc1/C(C)=N\NC1=NCCN1,x,107.6,n,n,n,66.9,
O=C(Cc1cccc2ccccc12)Nc1ccc(OC(F)F)c(Cl)c1,x,85,n,n,n,90,
O=C1CN(Cc2ccc(F)cc2)C[C@@H]2[C@H](c3ccc(Br)cc3)[C@@H](CO)N12,n,x,x,x,x,x,
COCC(C)n1c(-c2ccc3c(c2)NC(=O)CO3)csc1=Nc1ccc(OC(F)F)cc1 (stereo not given),n,70!,n,n,n,54,
c1csc(CCNc2ncnc3sc4c(c23)CCC4)c1,n,102.4,n,n,n,102.1,
O=C(c1ccc2c(c1)OCO2)N1CCCCN2[C@@H](CO)[C@@H](c3ccc(-c4ccccc4)cc3)[C@@H]2C1,n,x,x,x,x,x,
C[C@@H]1CCCCO[C@H](CN(C)Cc2ccccc2)[C@@H](C)CN([C@H](C)CO)C(=O)c2cc(NC(=O)CCC(F)(F)F)ccc2O1,n,x,x,x,x,x,
COC(=O)C[C@@H]1CC[C@@H]2[C@@H](COc3ccc(NC(=O)c4ccccc4OC)cc3C(=O)N2C)O1,n,x,x,x,x,x,
CCC(C)c1ccc(C(C)NC(=S)NC2CCCCC2)cc1 (stereo not given),n,59.4,n,n,n,103.4,
O=C(NNC(=O)c1cc(-c2cccnc2)nc2ccccc12)Nc1ccc(Cl)cc1,n,86,n,n,n,86,
Cc1cc(=O)n(C)c(=O)n1CCCCCCOc1cccc([N+](=O)[O-])c1,x,57.1,n,n,n,20.5,
Cc1noc(C)c1NC(=O)Nc1ccc2c(c1)C(=O)N([C@H](C)CO)C[C@H](C)[C@@H](CN(C)C(=O)NC(C)C)OCCCC[C@H](C)O2,n,x,x,x,x,x,
COc1ccc(NC(=O)Nc2nnc(-c3cccs3)s2)cc1,n,69,n,n,n,69,
C[C@H]1CN([C@@H](C)CO)C(=O)c2cccc(NC(=O)C3CCCCC3)c2O[C@H]1CN(C)Cc1ccccc1,n,x,x,x,x,x,
CCCCOc1ccc(C(=O)N/C(=C/C=C/c2ccccc2)C(=O)NCCO)cc1,x,n,n,n,n,x,
SMILES,F508del corr,MPTP inh,SKN-1 block,ATG4B inh,CendR NRP1 mod,Rh123 counter,others
O=C(N/N=C/c1ccc2c(c1)OCO2)c1cc(-c2ccncc2)nc2ccccc12,x,n,n,n,n,x,
O=C1NN(c2ccccc2)C(=O)/C1=C/c1ccc(-c2ccc(C(=O)O)cc2)o1,n,n,n,n,n,x,
Cc1nn(-c2ccc(NC(=O)c3ccncc3)cc2)c(C)c1Cl,n,80.2,n,n,n,79.3,
COc1ccc(CN(C)S(=O)(=O)c2nnc(NC(=O)c3cccc(F)c3)s2)cc1,n,54,n,n,n,81,
COc1ccc(-c2noc(CNC(=O)Nc3ccc(F)cc3)n2)cc1,x,n,n,n,n,x,
O=[N+]([O-])c1cc(Cl)cc(/C=N/NC(=S)Nc2ccc(S(=O)(=O)N3CCOCC3)cc2)c1O,n,71.5,n,n,n,25.8,
O=C(NCCCCCCNC(=O)OCc1ccccc1)OCc1ccccc1,n,n,n,n,n,x,
CCc1c(C)c(C#N)c2[nH]c3ccccc3n2c1=S,n,89.6,n,n,n,80.7,
CCOC(=O)c1cc(NC(=O)COc2ccc([N+](=O)[O-])cc2)cc(C(=O)OCC)c1,x,50.3,n,n,n,56.1,
COc1ccc(-c2ccc([C@H]3[C@@H](C#N)N(C(=O)NC4CCCC4)[C@@H]3CO)cc2)cc1,n,x,x,x,x,x,
CCCN(C(=O)COC(=O)CC1CCCCC1)c1c(N)n(Cc2ccccc2)c(=O)[nH]c1=O,n,n,n,n,n,x,
S=C(Nc1ccc(Br)cc1)N1CCn2cccc2C1c1cccnc1 (stereo not given),n,97.1,n,n,n,91.7,
CC(C)(C)c1ccc(S(=O)(=O)N2CCC(O)(c3ccc(Cl)cc3)CC2)cc1,n,84.1,n,n,n,91.9,
C[C@H]1CN([C@@H](C)CO)C(=O)Cc2cc(NC(=O)CCCCCC(=O)Nc3ccccc3N)ccc2O[C@@H]1CN(C)S(=O)(=O)c1ccc(Cl)cc1,n,x,x,x,x,x,
COc1ccc(/C=C2\SC(=S)N(CCC(=O)Nc3ccc(O)cc3)C2=O)cc1,n,n,n,n,n,x,
Cc1ccc(S(=O)(=O)Nc2ccc3c(c2)C(=O)N([C@H](C)CO)C[C@H](C)[C@@H](CN(C)C(=O)CCCN(C)C)OCCCC[C@H](C)O3)cc1,n,x,x,x,x,x,
COC(=O)C[C@H]1C[C@H]2c3cc(NC(=O)NC4CCCCC4)ccc3O[C@H]2[C@@H](CO)O1,n,x,x,x,x,x,
CCOC(=O)C1Nc2ccc(C(F)(F)F)cc2C2c3ccccc3CC12 (stereo not given),n,n,n,n,n,x,
CCc1ccc(Nc2n[n+](-c3ccccc3)c(-c3ccc(N(CC)CC)cc3)s2)cc1,n,95.5,n,n,n,113.6,
CC1=[N+](C)c2c(ccc3cccnc23)C1(C)C,n,95,n,n,n,82,
O=C(Nc1cccc(Cl)c1)N(CCN1CCOCC1)Cc1cccc(Cl)c1,n,85.1,n,n,n,91.3,
CO[C@@H]1CN(C)C(=O)c2ccc(NC(=O)CN(C)C)cc2OC[C@@H](C)N(C(=O)c2ccncc2)C[C@H]1C,n,x,x,x,x,x,
CCc1sc(C(=O)Nc2nc(-c3ccccn3)cs2)cc1C,x,68,n,n,n,n,
O=C(c1ccccc1)N1C[C@@H]2[C@H](c3ccccc31)[C@H](CO)N2Cc1ccccc1F,n,x,x,x,x,x,
COc1ccc(CNC(=O)C[C@H]2C=C[C@@H](NS(=O)(=O)c3cccc(OC)c3)[C@H](CO)O2)cc1,n,x,x,x,x,x,
O=C(CCN1Cc2ccccc2C1)c1ccc2c(c1)OCCO2,x,n,n,n,n,x,
CN(C)CCCN1c2ccccc2Sc2ccc3ccccc3c21,n,n,n,n,n,x,
FC(F)(F)c1cc(-c2ccccc2)nc(NCC2CCCO2)n1 (stereo not given),x,n,n,n,n,x,
